Assay results: PubChem BioAssay
The source made the active and inactive calls.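 The calls were made as follows, unless noted: active = visual image review flags a hit and inhibition of aggregation exceeds 20%; inconclusive = visual hit but inhibition at or below 20%; inactive = no hit on visual image review.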

What was measured:
[1] = inhibitors of TNFa-induced NFkB p65 translocation, primary screen, imaging, HUVEC, MLSMR starter and 10KST1 sets (AID 438;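 active = inhibition above 20% together with a positive visual image hit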;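 also: compound added about 3h40 before a 20 min TNFalpha stimulation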;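 as to inhibition: signal is the nuclear over cytoplasmic p65 intensity ratio per well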); settings: HUVEC TNFa-induced p65 nuclear translocation; cell count: measured here: nuclei count (cytotoxicity indicator), at 2.08 µM; inhibition: at 2 µM, stronger effect = higher value, 0% TNFa-plus-vehicle, 100% no-TNFa wells
[2] = inhibitors of mutant huntingtin aggregation, primary screen, imaging, exon1htt(103Q)mCFP cells, high-content imaging (AID 483); settings: exon1htt(103Q)mCFP cell line, aggregate imaging, at 2 µM; inhibition of aggregation: stronger effect = higher value; nuclei count: measured here: cell count, toxicity;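 also: compound exposure lasted 3 days before fixation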;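 as to nuclei count: percent of the per-plate median nuclei count of sample wells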
[3] = inhibitors of E-selectin induction by TNFa, primary screen, imaging, HUVEC, immunofluorescence, MLSMR starter and 10KST1 sets (AID 487;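 active = visually confirmed hit in the image check and inhibition above 20%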;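 as to inhibition: signal is fraction of cell area covered by stained E-selectin grains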;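 as to nuclei count: 100% = median nuclei count of all wells on the same plate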); settings: HUVEC TNFalpha-induced E-selectin immunofluorescence imaging, at 2 µM; inhibition: stronger effect = higher value; nuclei count: measured here: cell number, toxicity
[4] = biological target: Voltage-gated potassium channel subunit beta-2 (Rattus norvegicus) (UniProt P62483); assay: KvBeta enzyme negative modulators, primary screen, biochemical, NADPH fluorescence (AID 622;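 active = fluorescence slope higher than the sample average by over 3 SD, cut at about -0.22 in these data, passing the limit was not always enough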;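 also: slope of raw intensity against log time taken from 70 to 1610 s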); settings: recombinant KvBeta, 4-cyanobenzaldehyde reduction, at 10 µM, stronger effect = higher value
Chain of Voltage-gated potassium channel subunit beta-2 (Rattus norvegicus) (P62483 whole entry, looked up): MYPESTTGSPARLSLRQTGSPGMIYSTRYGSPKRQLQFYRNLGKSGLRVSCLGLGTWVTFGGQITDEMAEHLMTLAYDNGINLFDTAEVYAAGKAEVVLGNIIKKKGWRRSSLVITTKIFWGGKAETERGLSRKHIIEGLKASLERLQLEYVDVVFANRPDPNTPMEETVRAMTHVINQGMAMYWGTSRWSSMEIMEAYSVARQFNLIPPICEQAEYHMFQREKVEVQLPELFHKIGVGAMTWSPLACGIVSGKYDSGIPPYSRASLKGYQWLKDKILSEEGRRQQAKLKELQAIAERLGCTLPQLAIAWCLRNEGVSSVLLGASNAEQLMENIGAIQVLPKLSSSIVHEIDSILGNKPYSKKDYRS

[5] = biological target: Voltage-gated potassium channel subunit beta-2 (Rattus norvegicus) (UniProt P62483); assay: KvBeta positive modulators, primary screen, biochemical, NADPH fluorescence (AID 623;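 active = NADPH fluorescence slope more negative than the mean of all samples by about 3 SD, 99.7% confidence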;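 also: fluorescence intensity change per second fitted from 20 to 320 s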); settings: Recombinant KvBeta, NADPH fluorescence decrease slope, 10 min; at 10 µM; stronger effect = lower value
[6] = biological target: Alpha-2C adrenergic receptor (Homo sapiens) (UniProt P18825); assay: modulators of alpha2C/GIRK thallium flux, primary screen, cell-based, HEK293 alpha2C/GIRK1/2 (AID 624;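 active = fluorescence slope after compound addition differing from the mean of all screened samples at 99.7% confidence, in either direction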;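 also: slope of fluorescence ratio to pre-addition baseline per second over 15 to 24 s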); settings: thallium flux BTC fluorescence, at 10 µM, actives lie on both sides
Chain of Alpha-2C adrenergic receptor (Homo sapiens) (P18825 whole entry, looked up): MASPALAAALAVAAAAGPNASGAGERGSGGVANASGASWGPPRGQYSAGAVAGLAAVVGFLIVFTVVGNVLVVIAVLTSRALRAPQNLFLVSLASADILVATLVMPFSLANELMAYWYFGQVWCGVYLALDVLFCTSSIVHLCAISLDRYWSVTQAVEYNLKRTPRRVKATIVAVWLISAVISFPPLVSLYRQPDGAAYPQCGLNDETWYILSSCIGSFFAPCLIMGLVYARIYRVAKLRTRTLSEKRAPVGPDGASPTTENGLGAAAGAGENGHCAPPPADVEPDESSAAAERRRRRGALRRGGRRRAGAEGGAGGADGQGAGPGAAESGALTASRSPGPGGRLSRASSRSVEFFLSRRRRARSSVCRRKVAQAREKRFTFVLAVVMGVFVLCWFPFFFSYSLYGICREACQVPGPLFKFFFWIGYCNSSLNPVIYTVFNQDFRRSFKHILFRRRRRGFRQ

[7] = inhibitors of Sendai virus-induced IRF3 signaling, primary screen, TLR/RLR signaling modifier project, cell-based, Sendai virus stimulus, luciferase, 10K MLSCN set (AID 602276;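 active = inhibition at or above 50% at 10 µM; inactive = inhibition below 50%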;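 also: firefly luciferase from ISG56 promoter only with Renilla not read in this screen; 0% = Sendai virus plus DMSO and 100% = medium plus DMSO without virus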); settings: HEK293 RL24 IRF3 luciferase reporter, at 10 µM, stronger effect = higher value
[8] = inhibitors of poly I:C-induced TLR3 signaling, primary screen, cell-based, poly I:C stimulus, luciferase, 10K MLSCN set (AID 602277;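 active = inhibition of the reporter signal at or above 50%; inactive = inhibition below 50%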); settings: HEK293-TLR3 RL24 IRF3 luciferase reporter, at 10 µM, stronger effect = higher value

Structure (SMILES)	cell count [1]	inhibition [1]	inhibition of aggregation [2]	nuclei count [2] [%]	inhibition [3]	nuclei count [3] [%]	fluorescence slope [4]	NADPH fluorescence slope [5]	slope [6]	inhibition [7]	inhibition [8]
N#C/C(=C(/O)CN1CCOCC1)c1nc2ccccc2s1	794	2.1% (inactive)	-5.9% (inactive)	104	-126% (inactive)	129	-0.452 (inactive)	4.4e-05 (inactive)	0.00349 (inactive)	-15.8% (inactive)	-1.7% (inactive)
CN(C)C(=O)N1CCCC(C(=O)NCc2ccccc2)C1 (centres undefined)	606	-3.9% (inactive)	-1.5% (inactive)	84	-50.4% (inactive)	112	-0.341 (inactive)	-2.4e-05 (inactive)	0.00548 (inactive)	40.6% (inactive)	25.4% (inactive)
C=C(Cl)COC(=O)[C@H]1C2C=CC(C2)C1C(=O)O (some centres undefined)	347	-5% (inactive)	-18.6% (inactive)	96.9	-29.7% (inactive)	124	-0.435 (inactive)	5.3e-05 (inactive)	0.00591 (inactive)	-6.49% (inactive)	2.25% (inactive)
N#CC1=C(SCC(=O)NC23CC4CC(CC(C4)C2)C3)NC(=O)C(C#N)C12CCCCC2 (centres undefined)	755	-9.3% (inactive)	16.9% (inactive)	100	-142% (inactive)	123	-0.519 (inactive)	-6.2e-05 (inactive)	0.00603 (inactive)	16.3% (inactive)	-22.7% (inactive)
CCN(CC)c1nc2nonc2nc1N(CC)CC	314	-11.8% (inactive)	-1.5% (inactive)	100	-12.1% (inactive)	94.7	-0.446 (inactive)	-5.6e-05 (inactive)	0.00553 (inactive)	14.3% (inactive)	21.8% (inactive)
CCOC(=O)Cc1nnc2c(Nc3ccc(C)cc3)nc3nonc3n12	352	1% (inactive)	15% (inactive)	87.3	6.7% (inactive)	83	-0.612 (inactive)	-1.4e-05 (inactive)	0.00447 (inactive)	23.5% (inactive)	34.9% (inactive)
CCOC(=O)N1CCN(c2c(NCCCOC(C)C)c(=O)c2=O)CC1	642	-1.6% (inactive)	-10.2% (inactive)	109	27.9% (inactive)	122	-0.513 (inactive)	-2.4e-05 (inactive)	0.00694 (inactive)	7.84% (inactive)	16% (inactive)
O=C(NC1CC1)C1CCC(=O)N1C1CCCC1 (centres undefined)	435	-6.7% (inactive)	-18.4% (inactive)	119	-184% (inactive)	246	-0.47 (inactive)	2.9e-05 (inactive)	0.00569 (inactive)	7.79% (inactive)	14.9% (inactive)
COC(=O)c1cn(C(=O)c2ccc(Br)o2)c2ccccc12	309	-12.5% (inactive)	17.4% (inactive)	97.7	-179% (inactive)	101	-0.33 (inactive)	-2.6e-05 (inactive)	0.00583 (inactive)	0.625% (inactive)	18% (inactive)
CCOC(=O)c1oc2ccccc2c1CSc1nnnn1-c1ccc(C)cc1	371	-3.4% (inactive)	8.2% (inactive)	88.1	-60.7% (inactive)	106	-0.613 (inactive)	-2.5e-05 (inactive)	0.00768 (inactive)	-16.8% (inactive)	1.2% (inactive)
CC(C)(C)C(=O)CNS(=O)(=O)c1ccc(S(=O)(=O)NC2CCCC2)cc1	479	6% (inactive)	2.6% (inactive)	113	-35.9% (inactive)	94.4	-0.47 (inactive)	2.8e-05 (inactive)	0.00543 (inactive)	9.9% (inactive)	22.1% (inactive)
CC(C(N)=O)N1C(=O)C2C3C=CC(C3)C2C1=O (centres undefined)	217	1.8% (inactive)	-14% (inactive)	105	-33.8% (inactive)	121	-0.443 (inactive)	-2.4e-05 (inactive)	0.00534 (inactive)	10.1% (inactive)	11.3% (inactive)
CC(=O)OC1CSc2nc3ccccc3n2C1 (centres undefined)	393	-9.6% (inactive)	6.2% (inactive)	99.9	25.1% (inactive)	118	-0.302 (inactive)	-5.5e-05 (inactive)	0.00459 (inactive)	7.55% (inactive)	13% (inactive)
Cc1ccc(-n2ncc3c(N4CCCC(C)C4)ncnc32)c(C)c1 (centres undefined)	558	8% (inactive)	10.5% (inactive)	85.8	3.1% (inactive)	93.2	-0.527 (inactive)	-3.3e-05 (inactive)	0.00664 (inactive)	-57.7% (inactive)	-125% (inactive)
